In PubChem BioAssay AID1445 (SRMLSC, 2008):
The whole screen tested about 220,000 compounds, of which about 910 (0.41%) were called active. This excerpt belongs to a sample that is enriched for actives. Results with a measured potency or affinity are listed apart. Unmarked numbers belong to inactive results.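 The calls were made as follows: active = primary inhibition above the hit cutoff, then over 50% inhibition at one or more dose response concentrations (cut at about 23% in these data, passing the limit was not always enough); inconclusive = conflicting primary data, or primary hits not chosen for dose response; inactive = low primary inhibition, or under 50% at every dose.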

Target: Aminopeptidase N (Plasmodium falciparum (isolate 3D7)) (UniProt O96935)
Sequence (O96935 whole entry, looked up): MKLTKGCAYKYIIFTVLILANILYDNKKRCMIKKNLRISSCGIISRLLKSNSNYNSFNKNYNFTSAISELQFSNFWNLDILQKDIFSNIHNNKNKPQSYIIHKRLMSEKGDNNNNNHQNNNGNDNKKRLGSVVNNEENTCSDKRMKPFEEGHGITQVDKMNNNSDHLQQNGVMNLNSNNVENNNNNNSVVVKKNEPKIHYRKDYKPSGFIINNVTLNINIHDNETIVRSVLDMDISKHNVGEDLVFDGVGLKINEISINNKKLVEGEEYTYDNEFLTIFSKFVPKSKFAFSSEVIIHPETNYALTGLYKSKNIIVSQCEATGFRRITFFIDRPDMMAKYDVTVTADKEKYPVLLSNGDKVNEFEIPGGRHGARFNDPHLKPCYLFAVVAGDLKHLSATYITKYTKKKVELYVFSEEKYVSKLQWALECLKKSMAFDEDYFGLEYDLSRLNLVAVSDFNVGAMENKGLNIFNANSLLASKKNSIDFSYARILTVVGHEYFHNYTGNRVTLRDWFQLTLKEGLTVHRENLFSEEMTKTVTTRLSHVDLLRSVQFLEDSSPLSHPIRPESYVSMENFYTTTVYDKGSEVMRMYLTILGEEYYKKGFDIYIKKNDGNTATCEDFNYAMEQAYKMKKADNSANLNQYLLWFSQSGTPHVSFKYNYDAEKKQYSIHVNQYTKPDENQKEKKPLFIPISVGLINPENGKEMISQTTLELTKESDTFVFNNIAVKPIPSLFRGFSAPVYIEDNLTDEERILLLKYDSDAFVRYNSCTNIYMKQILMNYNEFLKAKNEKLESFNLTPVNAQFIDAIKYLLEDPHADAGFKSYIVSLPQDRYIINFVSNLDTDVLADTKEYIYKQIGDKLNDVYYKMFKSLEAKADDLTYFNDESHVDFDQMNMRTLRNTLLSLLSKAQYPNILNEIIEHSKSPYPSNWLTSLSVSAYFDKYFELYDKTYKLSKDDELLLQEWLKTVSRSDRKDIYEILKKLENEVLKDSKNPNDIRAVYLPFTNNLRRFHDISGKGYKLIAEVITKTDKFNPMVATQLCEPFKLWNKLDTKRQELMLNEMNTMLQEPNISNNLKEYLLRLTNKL
Assay: malaria alanyl aminopeptidase activity blockers – biochemical, fluorogenic H-Leu-NHMec substrate, 1536-well (AID 1445);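 also: plate controls were DMSO full reaction for no effect and no enzyme background for full effect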
Conditions: recombinant M1AAP, H-Leu-NHMec fluorogenic kinetic assay
[1] = at 30 µM, stronger effect = higher value unless noted

SMILES: CCCCC(CCC(=O)Nc1ccccc1C(=O)OCC)C(=O)O (stereo not given)
- inhibition [1]: 0.91%

SMILES: CCN(CC)S(=O)(=O)c1ccc(C)c(NC(=O)c2cc(C)oc2C)c1
- inhibition [1]: 3.95%

SMILES: O=C(O)CCC(=O)N(Cc1ccco1)C1CC(=O)N(c2ccccc2)C1=O (stereo not given)
- inhibition [1]: 7.06%

SMILES: CCOC(=O)N1CCN(c2c(NCc3ccc(Cl)cc3)c(=O)c2=O)CC1
- inhibition [1]: 5.09%

SMILES: CCOC(=O)N1CCN(c2c(NCc3ccccc3OC)c(=O)c2=O)CC1
- inhibition [1]: 1.73%

SMILES: COc1ccc(C(=O)N/N=C/c2cc3ccccc3[nH]c2=O)cc1
- inhibition [1]: 6.42%

SMILES: COc1cc2ccccc2cc1C(=O)NC(=S)Nc1cccc(C(=O)O)c1C
- inhibition [1]: 8.01%

SMILES: COCCNC(=S)N1CCc2cc(OC)c(OC)cc2C1COc1ccc(C(C)C)cc1 (stereo not given)
- inhibition [1]: 15.1%

SMILES: O=C(Oc1c(CN2CCOCC2)cc(Cl)c2cccnc12)c1ccccc1
- inhibition [1]: 4.42%

SMILES: CN1CCN(Cc2cc(Cl)c3cccnc3c2OC(=O)c2cccs2)CC1
- inhibition [1]: -1.84%

SMILES: CCOC(=O)c1cc2c(=O)n3ccccc3nc2n(CCOC)c1=NC(=O)c1ccncc1
- inhibition (at 30 µM, stronger effect = higher value): 45.3% (active)
- inhibition (at 100 µM (top of the series)): 16.6%

SMILES: CCOC(=O)c1cc2c(=O)n3ccccc3nc2n(CCCOC)c1=NC(=O)c1ccncc1
- inhibition [1]: 10.7%

SMILES: CCOC(=O)c1cc2c(=O)n3ccccc3nc2n(CCOC)c1=NC(=O)C(C)(C)C
- inhibition [1]: 16.9%

SMILES: O=C(NCCc1ccccc1)C1CCN(c2nc3ccccc3o2)CC1
- inhibition [1]: 1.06%

SMILES: O=S(=O)(c1ccc2c(c1)OCCO2)N1CCC(n2nnc3cc(C(F)(F)F)ccc32)CC1
- inhibition [1]: -4.12%

SMILES: O=S(=O)(c1ccc2c(c1)OCCO2)N1CCC(n2cnc3cc(F)ccc32)CC1
- inhibition [1]: 2.37%

SMILES: Cn1c(Cc2ccccc2)nnc1SCC(=O)NC1CCCCC1
- inhibition [1]: -1.27%

SMILES: CC1(C)CC(=O)C(C=Nc2ccccc2)=C(O)C1
- inhibition [1]: 2.69%

SMILES: Cc1oc2c(CN3CCCC3)c(O)ccc2c(=O)c1-c1ccccc1
- inhibition [1]: 9.3%

SMILES: Cn1c(SCc2ccccc2)nc2ccsc2c1=O
- inhibition [1]: 2.71%

SMILES: CCn1cc(C(=O)O)c(=O)c2cc(F)c(N/N=C/c3ccccc3[N+](=O)[O-])cc21
- inhibition [1]: -4.53%

SMILES: COc1ccc(Cc2nnc(SCC(=O)NC3CCCCC3)n2C)cc1
- inhibition [1]: 24.3% (active)

SMILES: CCN1CCN(C(=O)C2CCN(Cc3cc(Cl)ccc3O)CC2)CC1
- inhibition [1]: 0.1%

SMILES: O=C(Nc1ccccc1N1CCOCC1)c1ccccc1NS(=O)(=O)c1ccc(F)c(F)c1
- inhibition [1]: 5.56%

SMILES: Nc1cc(-c2ccccc2)nn1Cc1ccc(Cl)cc1
- inhibition [1]: 25.7% (active)

SMILES: Fc1ccc(C2=Nn3c(nnc3-c3ccco3)SC2)cc1
- inhibition [1]: 4.7%

SMILES: O=C(Oc1ccccc1N1C(=O)C2CCCCC2C1=O)c1ccccc1F (stereo not given)
- inhibition [1]: 4.73%

SMILES: CCCN1C(=O)/C(=C/c2c(NCCCOC(C)C)nc3c(C)cccn3c2=O)SC1=S
- inhibition [1]: -6.67%

SMILES: COc1cc([N+](=O)[O-])ccc1NC(=O)CCCOc1ccc(C)cc1
- inhibition [1]: 17.4%

SMILES: CCOc1ccc(NC(=O)c2ccccc2OC)cc1
- inhibition [1]: 5.95%

SMILES: COc1ccc(/C=C2\N=C(SC)SC2=O)cc1OC
- inhibition [1]: -0.19%

SMILES: CC1CCN(C(=O)C2CCN(S(=O)(=O)c3cc(Cl)ccc3Cl)CC2)CC1
- inhibition [1]: 0.81%

SMILES: C/C(CC(=O)Nc1ccccc1C)=N\NC(=O)Cc1csc(N)n1
- inhibition [1]: 5.41%

SMILES: Nc1nonc1-c1nc2ccccc2n1CC(=O)N/N=C\c1ccc(-c2ccc(Cl)cc2)o1
- inhibition [1]: -0.3%

SMILES: CN(C)C(=O)c1c([N+](=O)[O-])c(C(C)(C)C)nn1C
- inhibition [1]: 9.14%

SMILES: CC1(C)Nc2ccccc2C(=O)N1NC(=O)c1ccccc1
- inhibition [1]: 22.7%

SMILES: CC(=O)Nc1ccc(-c2nnc(SCC(=O)Nc3ccc4c(c3)oc3ccccc34)n2C)cc1
- inhibition [1]: 8.23%

SMILES: C1CCN(c2nc3nonc3nc2NCC2CCOCC2)CC1
- inhibition [1]: 7.54%

SMILES: CCCOc1ccc(C(=O)Nc2ccc(S(=O)(=O)Nc3onc(C)c3C)cc2)cc1
- inhibition [1]: -1.24%

SMILES: C=CCc1cccc(/C=N/NC(=O)c2ccccc2Br)c1O
- inhibition [1]: -2.15%

SMILES: CCCn1nc2cc(C(=O)NC3CCc4ccccc43)ccc2c1OCC (stereo not given)
- inhibition [1]: 4.98%

SMILES: Cc1ccc(-c2nc(SCC(=O)NCCN3C(=O)CSC3=O)[nH]c2-c2ccc(C)cc2)cc1
- inhibition [1]: -5.28%

SMILES: CN1CCN(Cc2c(O)ccc3c(-c4ccccc4)cc(=O)oc23)CC1
- inhibition [1]: 20.2%

SMILES: CC(=O)N1CCN(c2ccc([N+](=O)[O-])cc2)CC1
- inhibition [1]: 3.7%

SMILES: O=C(NNC(=O)c1ccccc1Br)c1ccc(Cl)cc1
- inhibition [1]: -5.75%

SMILES: CCOc1cc(CNc2ccccc2)cc(Br)c1OCc1ccccc1F
- inhibition [1]: 6.06%

SMILES: S=C(NC1CC1)N1CCN(c2ccc(Cl)cc2)CC1
- inhibition [1]: -2.34%

SMILES: CSc1ncccc1C(=O)OCC(=O)N(C)C
- inhibition [1]: 7.72%

SMILES: CCOc1cc(OCC)nc(S(C)(=O)=O)n1
- inhibition [1]: 2.35%

SMILES: COc1cc(/C=C/C(=O)O)cc(S(=O)(=O)NCc2ccco2)c1OC
- inhibition [1]: 4.28%

SMILES: O=C(NCc1ccccc1Cl)C1CCCN(S(=O)(=O)c2cnc[nH]2)C1 (stereo not given)
- inhibition [1]: 4.7%

SMILES: O=C1CC(c2ccccc2)Cc2nc3nc(C(F)(F)F)nn3cc21 (stereo not given)
- inhibition [1]: -1.32%

SMILES: CCOC(=O)N1CCN(C(=O)c2cnn3ccccc23)CC1
- inhibition [1]: 10.3%

SMILES: COc1cc(C=O)ccc1OCC(=O)N1CCCC1
- inhibition [1]: -0.53%

SMILES: CCOC(=O)c1c(-c2ccc(C)o2)csc1NC(=O)CSc1ncn[nH]1
- inhibition [1]: 0.41%

SMILES: C=CCOC(=O)c1[nH]c2c(c1C)C(=O)CC(c1ccco1)C2 (stereo not given)
- inhibition [1]: 9.27%

SMILES: Cc1c(C(=O)OCc2ccccc2)[nH]c2c1C(=O)CC(c1ccco1)C2 (stereo not given)
- inhibition [1]: 6.2%

SMILES: Nc1nonc1-c1nc2ccccc2n1CC(=O)Nc1ccccc1
- inhibition [1]: 2.57%

SMILES: Cc1ccc(NC(=O)C2CCN(C(=O)c3ccccc3C)CC2)cc1
- inhibition [1]: 4.97%

SMILES: O=C1NN(c2ccccc2)C(=O)/C1=C/c1ccc(-c2ccc(Cl)c(C(=O)O)c2)o1
- inhibition [1]: 32.2%

SMILES: CN(C)CCCNC(=O)c1cc(C(=O)C2CCCCC2)c[nH]1
- inhibition [1]: 3.52%

SMILES: Cc1cccc(N(CC(=O)NC2CCCC2)C(=O)CS(=O)CC(=O)Nc2ccc3c(c2)OCO3)c1C (stereo not given)
- inhibition [1]: 6.68%

SMILES: CCCN1C(=O)/C(=C/c2c(NCCCOCC)nc3c(C)cccn3c2=O)SC1=S
- inhibition [1]: -3.51%

SMILES: CSc1nc2c(c(=O)n1C)SC(C)C2 (stereo not given)
- inhibition [1]: 1.34%

SMILES: C/C(CC(=O)Nc1cccc(C(F)(F)F)c1)=N/NC(=O)C(=O)NCCO
- inhibition [1]: 8.99%

SMILES: O=C1c2cc(S(=O)(=O)NCCO)ccc2-c2ccc(S(=O)(=O)NCCO)cc21
- inhibition [1]: 2.13%

SMILES: COC(=O)COc1ccc(=O)n(-c2ccccc2)n1
- inhibition [1]: 2.11%

SMILES: CN(C)CCCNc1ncnc2scc(-c3ccccc3)c12
- inhibition [1]: -12.9%

SMILES: NC(=O)Cn1c(-c2nonc2N)nc2ccccc21
- inhibition [1]: 2.36%

SMILES: COc1cccc(-n2cc(CN(C)Cc3nc(Cc4ccccc4)no3)cn2)c1
- inhibition [1]: 0.62%

SMILES: CN1CCN(Cc2nc3ccccc3c(=O)n2Cc2nc(-c3ccc([N+](=O)[O-])cc3)cs2)CC1
- inhibition [1]: 11.9%

SMILES: COc1ccc(C=C2C(=O)c3ccccc3C2=O)cc1O
- inhibition [1]: 13.7%

SMILES: CCSc1nnc2c(n1)OC1(CCCC1)Nc1ccccc1-2
- inhibition [1]: 12.5%

SMILES: N#Cc1nc(-c2ccco2)oc1NCCCN1CCOCC1
- inhibition [1]: 6.97%

SMILES: COc1cc(C(=S)N2CCOCC2)cc(OC)c1OC(=O)Cc1ccc(F)cc1
- inhibition [1]: 7.01%

SMILES: CC(C)Cn1c2c(c(O)c(C(=O)Nc3ncccc3O)c1=O)CCCC2
- inhibition [1]: 16.5%

SMILES: O=S(=O)(Nc1cccnc1)c1cc(Cl)ccc1Cl
- inhibition [1]: 25.4% (active)

SMILES: Cc1ccc2nc(CSc3nnc(Cc4cccs4)n3C3CCCCC3)cc(=O)n2c1
- inhibition [1]: 14.2%

SMILES: O=C(NN1C(=O)/C(=C\c2ccc(O)c([N+](=O)[O-])c2)SC1=S)c1ccccc1Cl
- inhibition [1]: 19.8%

SMILES: Cn1c(=O)c2nc(Cl)c(-c3ccccc3)nc2n(C)c1=O
- inhibition [1]: 4.55%

SMILES: O=C(CCC(=O)Nc1ccc(Br)cc1)N/N=C/c1cc([N+](=O)[O-])ccc1O
- inhibition [1]: 13.8%

SMILES: CC1=Nn2c(nc(-c3ccccc3)c2-c2ccccc2)N(CC(N)=O)C(=O)C1
- inhibition [1]: -0.64%

SMILES: COc1ccccc1/C=N/NC(=O)c1cccc(NC(=O)c2ccccc2Cl)c1
- inhibition [1]: 6.04%

SMILES: Fc1ccc(-c2nc3c(Cl)cc(C(F)(F)F)cn3c2Cl)cc1
- inhibition [1]: -1.92%

SMILES: O=C(NN1C(=O)c2ccccc2NC1c1ccco1)c1ccc([N+](=O)[O-])cc1 (stereo not given)
- inhibition [1]: 8.9%

SMILES: N#Cc1c(NC(=O)C2CCCO2)sc2c1CCCCCC2 (stereo not given)
- inhibition [1]: 3.88%

SMILES: CNc1oc(-c2ccc(C)cc2)nc1P(=O)(c1ccccc1)c1ccccc1
- inhibition [1]: -2.06%

SMILES: Cc1cccc(N(CC(=O)NC2CCCC2)C(=O)CS(=O)CC(=O)Nc2ccc3c(c2)OCO3)c1 (stereo not given)
- inhibition [1]: 1.66%

SMILES: CC(C)S(=O)(=O)C1=NSC2=NC(=O)/C(=C\c3ccc(-c4cccc(C(=O)O)c4)o3)C(=N)N21
- inhibition [1]: 17.7%

SMILES: CC(C)C(=O)N(c1ccc2oc(=O)sc2c1)S(=O)(=O)c1cccs1
- inhibition [1]: 6.95%

SMILES: COc1ccc(-c2nc(CSCC(=O)N3CCN(c4cccc(C)c4)C(C)C3)c(C)o2)cc1OC (stereo not given)
- inhibition [1]: 23.8% (active)

SMILES: O=C1c2ccccc2C(=O)N1n1c(=O)[nH]c2ccccc2c1=O
- inhibition [1]: 2.13%

SMILES: Cc1ccc2c(c1)-c1c(cnn1CC(=O)O)CO2
- inhibition [1]: 0.53%

SMILES: CCOC(=O)C1(CC2CCCCO2)CCN(C(=O)Nc2ccccc2CC)CC1 (stereo not given)
- inhibition [1]: 1.45%
